Measured values published in PubChem BioAssay (EPA / NIEHS).
Where “and” joins values, the source holds several entries; their conditions need not be identical. Equal values may be shown once. The source holds several records for some structures; these can differ, active in one and inactive in another. Calls of active or inactive are those of the source. Rule for the calls: active = hit-call score of the fitted dose curve at least 0.9, where 1 is the maximum; inactive = score below 0.9.

Tests used:
[1] = ATG_PBREM_CIS: Attagene CIS-FACTORIAL HepG2 Assay for human Phenobarbital-responsive Enhancer Module (PBREM) (AID 2282955); conditions: HepG2 PBREM cis-reporter, Attagene multiplexed transcription; actives raise or lower the signal
How it was run: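 Multiplexed cis-reporter readout in human hepatoma HepG2 cells; PBREM-regulated transcript quantified after 24 h exposure by fluorescent RT-PCR fragment analysis. Signal changes up or down fitted relative to DMSO.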

[2] = target: Paired box protein Pax-6 (Homo sapiens) (UniProt P26367); test: ATG_Pax6_CIS: Attagene CIS-FACTORIAL HepG2 Assay for human Paired Box 6 (PAX6) (AID 2282956); conditions: HepG2 CIS-FACTORIAL PAX6 reporter transcription, RNA readout; actives raise or lower the signal
How it was run: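 Values derive from bidirectional curve fitting of reporter mRNA signal relative to DMSO. HepG2 cells bearing transfected cis-regulated MRTUs were exposed for 24 h; transcripts were read by RT-PCR and capillary electrophoresis.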

[3] = ATG_PXRE_CIS: Attagene CIS-FACTORIAL HepG2 Assay for human Pregnane X Receptor Element (PXRE) (AID 2282957); conditions: HepG2 Attagene CIS-FACTORIAL PXRE reporter, mRNA; actives raise or lower the signal
How it was run: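 Fluorescent capillary electrophoresis of amplified reporter cDNA gave the signal, collected 24 h after dosing HepG2 cells that held transfected cis-element reporter constructs.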

[4] = ATG_PPRE_CIS: Attagene CIS-FACTORIAL HepG2 Assay for human Peroxisome Proliferator-activated Response Element (PPRE) (AID 2282958); conditions: HepG2 PPRE cis-element reporter, Attagene transcription factor profiling; actives raise or lower the signal
How it was run: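 DMSO served as negative control and baseline for bidirectional curve fitting. Signal came from PPRE-regulated reporter mRNA in HepG2 cells, measured 24 h post-dosing by RT-PCR, 6-FAM primer extension and capillary electrophoresis.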

[5] = ATG_RORE_CIS: Attagene CIS-FACTORIAL HepG2 Assay for human RAR-related Orphan Receptor Element (RORE) (AID 2282959); conditions: HepG2 Attagene cis-factorial RORE reporter, mRNA; actives raise or lower the signal
How it was run: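 Transfect HepG2 with MRTUs; treat 24 h; extract RNA; RT with oligo(dT); PCR with reporter-specific primers; 6-FAM primer extension; HpaI digest 2 h at 37 C; capillary electrophoresis. Fit vs DMSO, bidirectional.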

[6] = ATG_Sox_CIS: Attagene CIS-FACTORIAL HepG2 Assay for human SRY-box transcription factor (SOX) (AID 2282960); conditions: HepG2 Attagene cis-factorial SOX reporter, mRNA; actives raise or lower the signal
How it was run: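 Fluorescence-labelled cDNA fragments from reporter transcripts, sized by CE, give the signal. Cells: HepG2, transiently transfected with cis-regulated reporter units. Exposure 24 h; DMSO negative control; bidirectional curve fitting.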

[7] = target: Transcription factor Sp1 (Homo sapiens) (UniProt P08047); test: ATG_Sp1_CIS: Attagene CIS-FACTORIAL HepG2 Assay for human Specificity Protein 1 (Sp1) (AID 2282961); conditions: HepG2 Sp1 cis-reporter transcription, actives raise or lower the signal
How it was run: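 Chemicals are dosed onto HepG2 cells transfected with multiple cis-promoter reporter constructs, and after 24 h reporter RNA is reverse-transcribed, PCR-amplified and resolved by capillary electrophoresis for fluorescence quantitation; activity is scored up or down against DMSO.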

[8] = ATG_SREBP_CIS: Attagene CIS-FACTORIAL HepG2 Assay for human Sterol Regulatory Element Binding (SREBP) (AID 2282962); conditions: HepG2 Attagene cis-factorial SREBP reporter, mRNA; actives raise or lower the signal
How it was run: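 Values derive from bidirectional curve fitting with DMSO as baseline. The underlying measurement is reporter mRNA from cis-element-regulated units in transiently transfected HepG2, quantified by RT-PCR and capillary electrophoresis after 24 h exposure.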

[9] = target: Signal transducer and activator of transcription 3 (Homo sapiens) (UniProt P40763); test: ATG_STAT3_CIS: Attagene CIS-FACTORIAL HepG2 Assay for human Signal Transducer and Activator of Transcription 3 (STAT3) (AID 2282963); conditions: HepG2, Attagene cis-factorial STAT3 reporter transcription; actives raise or lower the signal
How it was run: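 Readout is reporter transcript quantified by RT-PCR and capillary electrophoresis, with 6-FAM primer extension and HpaI digestion. Total RNA is taken 24 h after dosing transiently transfected HepG2 carrying cis-regulated reporter units. Bidirectional fit against DMSO.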

[10] = ATG_TA_CIS: Attagene CIS-FACTORIAL HepG2 Assay for human TA Basal Promoter (AID 2282964); conditions: HepG2 Attagene CIS-factorial TA basal promoter reporter; actives raise or lower the signal
How it was run: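 Background internal-marker endpoint from a 52-component HepG2 cis-reporter panel. Cells treated 24 h; reporter transcripts quantified via RT-PCR and CE fluorescence against DMSO baseline.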

Measured: AC50

Sequence of Transcription factor Sp1 (Homo sapiens) (P08047 whole entry, looked up): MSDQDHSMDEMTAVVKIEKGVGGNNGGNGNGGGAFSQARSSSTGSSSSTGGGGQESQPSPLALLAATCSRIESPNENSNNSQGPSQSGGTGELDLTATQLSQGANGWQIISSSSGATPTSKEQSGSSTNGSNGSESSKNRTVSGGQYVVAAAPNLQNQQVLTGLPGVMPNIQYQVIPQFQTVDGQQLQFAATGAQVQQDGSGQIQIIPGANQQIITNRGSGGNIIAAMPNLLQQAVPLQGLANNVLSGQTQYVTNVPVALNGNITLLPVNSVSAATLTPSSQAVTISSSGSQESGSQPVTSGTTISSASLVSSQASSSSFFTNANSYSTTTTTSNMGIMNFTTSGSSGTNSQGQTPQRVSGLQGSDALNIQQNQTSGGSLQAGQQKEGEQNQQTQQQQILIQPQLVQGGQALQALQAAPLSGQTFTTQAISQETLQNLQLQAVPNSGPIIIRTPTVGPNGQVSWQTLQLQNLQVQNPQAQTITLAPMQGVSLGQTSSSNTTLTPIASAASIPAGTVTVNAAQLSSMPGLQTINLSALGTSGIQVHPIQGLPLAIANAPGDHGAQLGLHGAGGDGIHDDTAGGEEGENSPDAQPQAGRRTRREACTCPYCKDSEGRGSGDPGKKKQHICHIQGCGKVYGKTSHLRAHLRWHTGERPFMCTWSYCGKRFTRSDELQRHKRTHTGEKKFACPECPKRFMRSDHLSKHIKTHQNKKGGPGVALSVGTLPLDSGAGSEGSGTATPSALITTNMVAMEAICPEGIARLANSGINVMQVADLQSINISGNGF
Sequence of Signal transducer and activator of transcription 3 (Homo sapiens) (P40763 whole entry, looked up): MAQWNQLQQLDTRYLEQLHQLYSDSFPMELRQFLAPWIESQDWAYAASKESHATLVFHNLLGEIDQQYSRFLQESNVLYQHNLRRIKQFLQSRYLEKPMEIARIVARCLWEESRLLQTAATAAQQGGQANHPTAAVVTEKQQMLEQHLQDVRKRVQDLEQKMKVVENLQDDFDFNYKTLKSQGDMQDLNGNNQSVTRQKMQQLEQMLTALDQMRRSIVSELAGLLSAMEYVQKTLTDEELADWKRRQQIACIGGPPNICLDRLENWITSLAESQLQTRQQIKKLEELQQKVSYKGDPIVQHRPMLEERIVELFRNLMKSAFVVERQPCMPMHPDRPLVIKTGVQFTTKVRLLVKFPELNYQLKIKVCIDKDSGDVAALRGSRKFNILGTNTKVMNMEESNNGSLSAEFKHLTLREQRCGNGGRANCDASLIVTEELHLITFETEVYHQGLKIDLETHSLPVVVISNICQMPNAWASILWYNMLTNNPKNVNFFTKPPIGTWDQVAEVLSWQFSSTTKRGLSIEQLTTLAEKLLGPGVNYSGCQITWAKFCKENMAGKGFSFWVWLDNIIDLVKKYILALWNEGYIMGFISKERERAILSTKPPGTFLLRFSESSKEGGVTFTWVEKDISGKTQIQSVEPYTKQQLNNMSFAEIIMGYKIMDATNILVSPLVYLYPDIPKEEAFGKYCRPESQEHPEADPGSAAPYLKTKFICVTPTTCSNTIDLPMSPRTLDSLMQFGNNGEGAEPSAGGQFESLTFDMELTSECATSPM
Sequence of Paired box protein Pax-6 (Homo sapiens) (P26367 whole entry, looked up): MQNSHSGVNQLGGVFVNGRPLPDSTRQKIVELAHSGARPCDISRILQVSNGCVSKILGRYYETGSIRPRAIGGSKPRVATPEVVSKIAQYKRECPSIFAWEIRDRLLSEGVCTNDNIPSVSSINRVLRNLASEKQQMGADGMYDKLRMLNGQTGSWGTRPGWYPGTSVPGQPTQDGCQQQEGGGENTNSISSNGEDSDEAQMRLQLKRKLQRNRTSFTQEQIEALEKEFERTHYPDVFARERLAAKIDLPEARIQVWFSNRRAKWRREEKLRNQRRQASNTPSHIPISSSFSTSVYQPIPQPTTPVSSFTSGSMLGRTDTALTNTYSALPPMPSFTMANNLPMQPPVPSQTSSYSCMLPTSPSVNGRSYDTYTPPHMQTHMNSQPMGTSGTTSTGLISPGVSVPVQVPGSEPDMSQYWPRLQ

CS/C(C)=N/OC(=O)N(C)SN(C)C(=O)O/N=C(\C)SC
inactive: [1] | [2] | [3] | [4] | [5] | [6] | [7] | [8] | [9]

COc1cnc(OC)n2nc(NS(=O)(=O)c3c(OCC(F)F)cccc3C(F)(F)F)nc12
inactive: [1] | [2] | [4] | [5] | [6] | [7] | [8] | [9] | [10]
active: [3] 22 µM and 16.4 µM

Cc1cc(Cl)ccc1OCC(=O)O
inactive: [1] | [2] | [3] | [5] | [6] | [7] | [8] | [9] | [10]

CC1=C(C(=O)Nc2ccccc2)SCCO1
inactive: [2] | [4] | [5] | [6] | [7] | [8] | [9]
active: [3] 40.4 µM

CC(C)C1(C)N=C(c2nc3ccccc3cc2C(=O)O)NC1=O (centres undefined)
inactive: [1] | [2] | [4] | [5] | [6] | [7] | [8] | [9] | [10]
active: [3] 11.1 µM

Cc1ccc(-c2c(Cl)nc(C#N)n2S(=O)(=O)N(C)C)cc1
inactive: [2] | [6] | [8] | [9]
active: [1] 11.9 µM | [3] 3.08 µM | [4] 11.9 µM | [5] 16.3 µM | [7] 11.9 µM

C=CCC1=C(C)[C@@H](OC(=O)[C@@H]2[C@@H](C=C(C)C)C2(C)C)CC1=O
inactive: [2] | [5] | [6] | [7] | [8] | [9]
active: [1] 5.59 µM | [3] 0.965 µM

COc1nc(C)nc(NC(=O)NS(=O)(=O)c2ccccc2CCC(F)(F)F)n1
active: [3] 18.9 µM and 50 µM and 33.4 µM
inactive: [1] | [2] | [4] | [5] | [6] | [7] | [8] | [9] | [10]

CCOc1cc(Oc2ccc(C(F)(F)F)cc2Cl)ccc1[N+](=O)[O-]
active: [3] 8.64 µM | [4] 13.7 µM | [5] 29.8 µM
inactive: [1] | [2] | [6] | [7] | [8] | [9] | [10]

CCCCNC(=O)n1c(NC(=O)OC)nc2ccccc21
inactive: [1] | [2] | [3] | [5] | [6] | [7] | [8] | [9]

C=CC1(C)OC(=O)N(c2cc(Cl)cc(Cl)c2)C1=O (centres undefined)
inactive: [2] | [3] | [4] | [5] | [6] | [7] | [8] | [9] | [10]
active: [3] 17.3 µM and 31.1 µM and 33 µM

CC(C)Oc1cc(-n2nc(C(C)(C)C)oc2=O)c(Cl)cc1Cl
inactive: [2] | [4] | [5] | [6] | [7] | [8] | [9] | [10]
active: [1] 0.427 µM | [3] 0.284 µM

O=C(O)c1nc(Cl)ccc1Cl
inactive: [2] | [3] | [5] | [6] | [7] | [8] | [9]

CC(Oc1ccc(Cl)cc1Cl)C(=O)O (centres undefined)
active: [3] 79.7 µM
inactive: [2] | [5] | [6] | [7] | [8] | [9] | [10]

COC(=O)c1ccccc1C(=O)OC
active: [3] 32.8 µM
inactive: [1] | [2] | [5] | [6] | [7] | [8] | [9]

CCOP(=S)(OCC)SCn1c(=O)oc2cc(Cl)ccc21
inactive: [2] | [5] | [6] | [7] | [8] | [9]
active: [1] 7.17 µM | [3] 2.21 µM

CCNc1nc(Cl)nc(NCC)n1
active: [3] 32.7 µM
inactive: [1] | [2] | [5] | [6] | [7] | [8] | [9] | [10]

COP(=S)(OC)Oc1nc(Cl)c(Cl)cc1Cl
inactive: [1] | [2] | [5] | [6] | [7] | [9]
active: [3] 13.7 µM | [8] 32 µM

O=C(Nc1ccccc1)Nc1ccnc(Cl)c1
active: [4] 22.6 µM | [5] 67.2 µM | [6] 11.9 µM | [7] 24.9 µM | [8] 13.1 µM
inactive: [2] | [3] | [9]

Fc1ccc(Oc2ccnc3cc(Cl)cc(Cl)c23)cc1
inactive: [1] | [2] | [3] | [5] | [6] | [7] | [8] | [9] | [10]
active: [4] 2.17 µM

CC(C)(C)c1ccc(CSc2cnn(C(C)(C)C)c(=O)c2Cl)cc1
inactive: [2] | [6] | [8] | [9]
active: [1] 0.527 µM | [3] 2.14 µM | [5] 1.88 µM | [7] 0.0129 µM

CN(C)C(=S)SSC(=S)N(C)C
inactive: [1] | [2] | [3] | [4] | [5] | [6] | [7] | [8] | [9] | [10]

C#CCOS(=O)OC1CCCCC1Oc1ccc(C(C)(C)C)cc1 (centres undefined)
active: [1] 1.39 µM | [3] 0.661 µM | [5] 2.4 µM | [6] 4.22 µM
inactive: [2] | [4] | [7] | [8] | [9]

COC(=O)C(C)Oc1ccc(Oc2ccc(Cl)cc2Cl)cc1 (centres undefined)
inactive: [1] | [2] | [5] | [6] | [7] | [8] | [9] | [10]
active: [3] 23 µM and 16.9 µM and 22 µM | [4] 18.7 µM and 11 µM and 23 µM

CCNc1nc(Cl)nc(NC(C)C)n1
active: [3] 27.4 µM [middle of 4 runs]
inactive: [2] | [4] | [5] | [6] | [7] | [8] | [9] | [10]

O=C(O)COc1nc(Cl)c(Cl)cc1Cl
active: [3] 59.9 µM | [4] 50 µM
inactive: [1] | [2] | [5] | [6] | [7] | [8] | [9] | [10]

CC1COC(Cn2cncn2)(c2ccc(Oc3ccc(Cl)cc3)cc2Cl)O1 (centres undefined)
inactive: [2] | [6] | [7] | [9] | [10]
active: [3] 2 µM | [4] 3.17 µM | [8] 1.97 µM

Cc1c(F)c(F)c(COC(=O)C2C(/C=C(\Cl)C(F)(F)F)C2(C)C)c(F)c1F (centres undefined)
active: [3] 13.8 µM
inactive: [2] | [4] | [6] | [7] | [8] | [9] | [10]
